Test results: PubChem BioAssay (NCATS)
Results filed as inconclusive are left out. Active and inactive are the calls of the source. Calls come from the whole dose curve; as a rule, active = well fitted inhibition curve with a large enough effect; inconclusive = small, poorly fitted or top-dose-only effect; inactive = flat fitted curve, though single readings scatter.

How the values were obtained:
Test in all cases: qHTS profiling for inhibitors of Plasmodium falciparum proliferation (AID 504749); note: nearly all actives have a fitted effect of over 60% in size
Settings in all cases: P. falciparum in erythrocytes, SYBR Green DNA, 72 h; series mostly up to 28.7 µM
CP238 = tested on: CP238
How it was run: (§1)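 Parasite proliferation within erythrocytes, 72 h exposure. Endpoint: SYBR Green I fluorescence after overnight lysis at room temperature. Controls: 0.29 uM artemisinin, DMSO.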

CP247 = tested on: CP247
How it was run: as §1

CP250 = tested on: CP250
How it was run: as §1

CP252 = tested on: CP252
How it was run: as §1

CP256 = tested on: CP256
How it was run: as §1

CP260 = tested on: CP260
How it was run: as §1

CP262 = tested on: CP262
How it was run: as §1

CP265 = tested on: CP265
How it was run: as §1

CP266 = tested on: CP266
How it was run: as §1

CP268 = tested on: CP268
How it was run: as §1

CP269 = tested on: CP269
How it was run: as §1

CP286 = tested on: CP286
How it was run: as §1

CP291 = tested on: CP291
How it was run: as §1

CP297 = tested on: CP297
How it was run: as §1

CP305 = tested on: CP305
How it was run: as §1

CP315 = tested on: CP315
How it was run: as §1

CP325 = tested on: CP325
How it was run: as §1

CP329 = tested on: CP329
How it was run: as §1

CP335 = tested on: CP335
How it was run: as §1

DFO2036 = tested on: DFO2036
How it was run: as §1

Measured: Potency

O=C(CCCN1CCN(c2ccccn2)CC1)c1ccc(F)cc1
inactive: all assays above

CC(=O)Oc1ccc(C2(c3ccc(OC(C)=O)cc3)C(=O)Nc3ccccc32)cc1
inactive: all assays above

CCN(CC)CCNC(=O)c1cc(Cl)c(N)cc1OC
inactive: all assays above

C=Cc1c(C)c2cc3[nH]c(cc4nc(cc5nc(cc1[nH]2)C(C)=C5CCC(=O)O)C(CCC(=O)O)=C4C)c(C)c3C=C
inactive: all assays above

CC1(C)CO[C@@H](CC(=O)O)CN1
inactive: all assays above

COc1cc(C)c(Cc2cnc(N)nc2N)cc1OC
inactive: all assays above

CCCCCCCCCCCCCCCC(=O)NCCO
inactive: all assays above

O=C(O)CN1C(=O)c2cccc3cccc(c23)C1=O
inactive: all assays above

C[C@H](N)[C@H](O)c1cccc(O)c1
inactive: all assays above

O=C(O)COc1nn(Cc2ccccc2)c2ccccc12
inactive: all assays above

N[C@@H](CSCCCO)C(=O)O
inactive: all assays above

O=C1NS(=O)(=O)c2ccccc21
inactive: all assays above

O=c1cc(CO)occ1O
inactive: all assays above

Cc1c(Cl)cccc1Nc1ccccc1C(=O)O
inactive: all assays above
